Measured values taken from PubChem BioAssay (NCATS).
“And” between values parts separate entries of the source, which are not always exact repeats. Identical values can stand only once. Inconclusive results are not listed. Where a structure was tested more than once in an assay, its records may differ in their call. The source made the active and inactive calls. Calls come from the whole dose curve; as a rule, active = well fitted inhibition curve with a large enough effect; inconclusive = small, poorly fitted or top-dose-only effect; inactive = flat fitted curve, though single readings scatter.

Each compound was assayed on NIH3T3 (assay: Cytotoxic Profiling of Annotated Libraries Using Quantitative High-Throughput Screening (AID 1296008; note: nearly all actives have a fitted effect of over 60% in size)). Conditions: Five cell lines viability, CellTiter-Glo ATP luminescence, 48-72 h; max response: hits give low values.
Method in brief: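 Cytotoxicity was measured as CellTiter-Glo ATP luminescence, read after 10 min at room temperature. Compound treatment of the cells lasted 48 or 72 hr at 37 degrees Celsius in a qHTS format.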
% is set by controls: 0 for no effect and ±100 for the full control effect; potency is the fitted concentration of half-maximal effect.

| SMILES | outcome | max response | Potency |
| --- | --- | --- | --- |
| CC(N)C12CC3CC(CC(C3)C1)C2 (stereo unspecified) | inactive | – | – |
| COc1cccc(N(C)C(=S)Oc2ccc3c(c2)CCCC3)n1 | – | 2.09% (inactive) | – |
| NC(=O)c1cccc(N)c1 | inactive | – | – |
| O=c1oc2c(O)c(O)cc3c(=O)oc4c(O)c(O)cc1c4c23 | – | 2.17% (inactive) | – |
| Nc1nc(=S)c2[nH]cnc2[nH]1 | – | – | 841 nM (active) and 3.32 µM (active) |
| N[C@@H](C(=O)N[C@@H]1C(=O)N2C(C(=O)O)=C(Cl)CS[C@H]12)c1ccccc1 | inactive | – | – |
| CC(C)C[C@H](NC(=O)[C@H](CCc1ccccc1)NC(=O)CN1CCOCC1)C(=O)N[C@@H](Cc1ccccc1)C(=O)N[C@@H](CC(C)C)C(=O)[C@@]1(C)CO1 | – | – | 299 nM (active) and 235 nM (active) |
| NC(=O)c1ccc2[nH]ccc2c1 | – | -9.23% (inactive) | – |
| COC(c1ccccc1)(c1ccccc1)[C@H](Oc1nc(C)cc(C)n1)C(=O)O | inactive | -19.9% (inactive) | – |
| COc1nc(N)nc2c1ncn2[C@@H]1O[C@H](CO)[C@@H](O)[C@@H]1O | – | -9.88% (inactive) and 4.97% (inactive) | – |
| COC(=O)Nc1nc2ccc(Sc3ccccc3)cc2[nH]1 | – | – | 668 nM (active) |
| CCN(CC)CCn1c(=O)c(Cc2ccc(OC)cc2)nc2ccccc21 | inactive | – | – |
| COc1cc(NS(=O)(=O)c2ccc(N)cc2)nc(OC)n1 | – | -5.03% (inactive) and -1.81% (inactive) | – |
| O=C(NCC1CN(c2ccc(N3CCOCC3=O)cc2)C(=O)O1)c1ccc(Cl)s1 (stereo unspecified) | inactive | 3.35% (inactive) | – |
| CN(C)c1ccc(C(=C2C=CC(=[N+](C)C)C=C2)c2ccc(N(C)C)cc2)cc1 | – | – | 944 nM (active) and 372 nM (active) |
| CC1=C(C(=O)O)N2C(=O)[C@@H](NC(=O)C(N)c3ccccc3)[C@H]2SC1 (stereo partly specified) | inactive | – | – |

| SMILES | outcome | max response | Potency |
| --- | --- | --- | --- |
| CCN1CCCC1CNC(=O)c1cc(S(N)(=O)=O)ccc1OC (stereo unspecified) | – | -4.16% (inactive) | – |
| CC(C)NCC(O)c1ccc(NS(C)(=O)=O)cc1 (stereo unspecified) | – | 4.22% (inactive) | – |
| CC(C)C1CCC(C(=O)N[C@H](Cc2ccccc2)C(=O)O)CC1 (stereo partly specified) | – | 0.816% (inactive) and -0.595% (inactive) | – |
| COc1c(N2CCNC(C)C2)c(F)cc2c(=O)c(C(=O)O)cn(C3CC3)c12 (stereo unspecified) | inactive | -3.19% (inactive) | – |
| CC(C)(C)NC(=O)[C@H]1CC[C@H]2[C@@H]3CC[C@H]4NC(=O)C=C[C@]4(C)[C@H]3CC[C@]12C | inactive | 2.59% (inactive) | – |
| CCCCS(=N)(=O)CCC(N)C(=O)O (stereo unspecified) | – | -0.0148% (inactive) | – |
| Nc1nc(N)nc(-c2cc(Cl)ccc2Cl)n1 | – | -1.04% (inactive) and -13.6% (inactive) | – |
| CCCCOc1ccc(CC(=O)NO)cc1 | – | -7.85% (inactive) | 23700 nM (active) |
| NCCCC(O)(P(=O)(O)O)P(=O)(O)O | inactive | 0.802% (inactive) | – |
| COc1cc2ncnc(Nc3cccc(Cl)c3)c2cc1OC | – | -25% (inactive) | 2090 nM (active) |
| Cc1oc(=O)oc1CN1CCN(c2cc3c(cc2F)c(=O)c(C(=O)O)c2n3C(C)S2)CC1 (stereo unspecified) | inactive | -0.29% (inactive) | – |
| O=C(O)C1CCCN(CCC=C(c2ccccc2)c2ccccc2)C1 (stereo unspecified) | – | 3.07% (inactive) | – |
| CC[C@H](C)C(=O)O[C@H]1C[C@@H](C)C=C2C=C[C@H](C)[C@H](CC[C@@H]3C[C@@H](O)CC(=O)O3)[C@H]21 | – | -16.3% (inactive) | – |
| CNC1CCCN(c2c(F)cc3c(=O)c(C(=O)O)cn(C4CC4)c3c2OC)C1 (stereo unspecified) | inactive | -6.02% (inactive) | – |
| Nc1nc(N)c2nc(CNc3ccc(C(=O)NC(CCC(=O)O)C(=O)O)cc3)cnc2n1 (stereo unspecified) | – | – | 93.5 nM (active) |
| O=C(O)c1cn(C2CC2)c2cc(N3CCNCC3)c(F)cc2c1=O | inactive | – | – |
